Results on 9 compounds are retold here after PubChem BioAssay (NCATS).

Values without a mark were called inactive. Results filed as inconclusive are left out. The list shows a part of the results. Active and inactive are the calls of the source. Unless noted, the call rests on the fitted dose curve; in most records, active means well fitted curve in the direction sought with a large enough effect; inconclusive means small, poorly fitted or top-dose-only effect, or another doubt; inactive means no such curve, though single readings can be large; an effect the other way counts as inactive or inconclusive. A value given as a limit tells only on which side of the number the result lay.

The target of experiment [1] is Rap guanine nucleotide exchange factor 3 (Homo sapiens) (UniProt O95398). Put plainly: Confirmatory qHTS for agonist of cAMP-regulated guanine nucleotide exchange factor 3 (EPAC1) (AID 1645881).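 Further: EPAC1 catalysed release of BODIPY-GDP from Rap1B seen as fluorescence loss; 100% = effect of cAMP agonist control; nearly all actives have a fitted effect of over 75% in size.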 For orientation: In qHTS, concentration-response curves come from the screen itself.
The target of experiment [2] is Rap guanine nucleotide exchange factor 4 (Homo sapiens) (UniProt Q8WZA2). The experiment in a line: Confirmatory qHTS for agonist of cAMP-regulated guanine nucleotide exchange factor 4 (EPAC2) (AID 1645884).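 Further: nucleotide exchange releases bodipy-GDP from Rap1 and this lowers its fluorescence; on the % scale 0 is the no-effect control and ±100 the full control effect; nearly all actives have a fitted effect of over 65% in size.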
For experiment [3] the target is unchanged. Put plainly: Confirmatory qHTS for antagonist of cAMP-regulated guanine nucleotide exchange factor 4 (EPAC2) (AID 1645885). Further: on the % scale 0 is the no-effect control and ±100 the full control effect; nearly all actives have a fitted effect of over 25% in size.
Experiment [4] concerns the target Rap guanine nucleotide exchange factor 3 (Homo sapiens) (UniProt O95398). Put plainly: Counterscreen qHTS for antagonist of cAMP-regulated guanine nucleotide exchange factor 3 (EPAC1) (AID 1645888).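 Further: fluorescence loss as bound BODIPY-GDP is released from Rap1B; % of control where 0% means no effect.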 The gist of the method: (§1)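 Measured: fluorescence of BODIPY-GDP bound to Rap1B, which falls as exchange proceeds. Conditions include 50 uM competing GDP, 5 and 30 min reads, and a later cAMP challenge for antagonist detection.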
In general terms: The purpose of a counterscreen is to sort out artefacts and off-target activity.

The target is the same in experiment [5]. Put plainly: Counterscreen qHTS for agonist of cAMP-regulated guanine nucleotide exchange factor 3 (EPAC1) (AID 1645889). Further: % of control where 0% means no effect; nearly all actives have a fitted effect of over 40% in size. In short, it runs like this: as §1
The target in experiment [6] is Lethal(3)malignant brain tumor-like protein 1 (Homo sapiens) (UniProt Q9Y468). Put plainly: qHTS Assay for the Inhibitors of L3MBTL1: Hit Validation (AID 540279). Further: potency means the concentration at half of the fitted maximal effect; nearly all actives have a fitted effect of over 70% in size. The conditions noted are these: L3MBTL1 methyl-lysine binding inhibition, biochemical qHTS. In short, it runs like this:
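AlphaScreen competition format: 50 nM L3MBTL1 preincubated 30 min at room temperature with 75 nM biotinylated H3(1-15)K9me1 peptide, then compounds added for 30 min, then streptavidin donor and nickel chelate acceptor beads (10 ug/mL final) for 30 min dark.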

Experiment [7] in a line: qHTS Assay for the Inhibitors of L3MBTL1: Hit Validationin AlphaScreen Counterscreen (AID 602224). Further: 0% is about no effect. The gist of the method:
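Artifact counterscreen: b-His6 1 nM, streptavidin donor + Ni-chelate acceptor beads 10 ug/mL each, cpd pin-transferred, 15 min RT, then beads 30 min RT dark, AlphaScreen read.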

Experiment [8] concerns the target Glucocorticoid receptor (Homo sapiens) (UniProt P04150). Put plainly: GR-GFP Redistribution (AID 450;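 active means compounds whose dose series gives a full or clear partial fitted curve of increased nuclear translocation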; further: potency means the concentration at half of the fitted maximal effect). The conditions noted are these: U2OS GR-GFP nuclear translocation, laser cytometry, 2 h.
The target of experiment [9] is Vitamin D3 receptor (Homo sapiens) (UniProt P11473). Put plainly: qHTS for Inhibitors of the vitamin D receptor (VDR): Hit Validation in Primary Screen (AID 602199). Further: potency means the concentration at half of the fitted maximal effect. The conditions noted are these: VDR-coactivator inhibition assay, qHTS confirmation. The gist of the method: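 Fluorescence polarization assay of VDR binding to Alexa 647-labelled SRC2-3 coactivator peptide: 800nM VDR with 5uM LG19078 agonist, compounds, 2 h at room temperature, read Ex 620 nm/Em 688 nm.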

Experiment [10] has the same target. The experiment in a line: qHTS for Inhibitors of the vitamin D receptor (VDR): Hit Validation using a Fluorescein Assay (AID 602200). Further: potency means the concentration at half of the fitted maximal effect. As to conditions: VDR-coactivator binding, fluorescein fluorescence polarization. The gist of the method: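 Fluorescence polarization (Ex 495 nm/Em 520 nm) read after 2 h at room temperature, reporting disruption of binding between 1.5 uM VDR-LBD, liganded by 5 uM LG19078, and 5 nM fluorescein-labelled SRC2-3 coactivator peptide (final concentrations).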

Experiment [11] has the same target. Put plainly: qHTS for Inhibitors of the vitamin D receptor (VDR): Hit Validation using a Beta-Lactamase Assay (AID 602202). Further: potency means the concentration at half of the fitted maximal effect. The gist of the method: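 Stably transfected HEK293 cells express a VDR–GAL4 DNA-binding-domain fusion driving a UAS beta-lactamase reporter, stimulated by agonist LG190178. Compounds were added 4 h after plating and incubated 18 h. A FRET beta-lactam substrate was then added for 2 h and cleaved substrate emission read at 447 nm.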

A short description of experiment [12]: qHTS for Inhibitors of the vitamin D receptor (VDR): Hit Validation using a Cytotoxicity Assay (AID 602204).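 Further: cells co-treated with VDR agonist LG190178 at 300 nM; potency means the concentration at half of the fitted maximal effect; nearly all actives have a fitted effect of over 75% in size.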 The gist of the method: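 Cytotoxicity is flagged by loss of ATP-dependent luminescence in cells treated 18 h with compound. Seeding density was 20,000 cells per well with 4 h pre-incubation; detection took 30 min.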

Sequence of Rap guanine nucleotide exchange factor 4 (Homo sapiens) (Q8WZA2 whole entry, looked up): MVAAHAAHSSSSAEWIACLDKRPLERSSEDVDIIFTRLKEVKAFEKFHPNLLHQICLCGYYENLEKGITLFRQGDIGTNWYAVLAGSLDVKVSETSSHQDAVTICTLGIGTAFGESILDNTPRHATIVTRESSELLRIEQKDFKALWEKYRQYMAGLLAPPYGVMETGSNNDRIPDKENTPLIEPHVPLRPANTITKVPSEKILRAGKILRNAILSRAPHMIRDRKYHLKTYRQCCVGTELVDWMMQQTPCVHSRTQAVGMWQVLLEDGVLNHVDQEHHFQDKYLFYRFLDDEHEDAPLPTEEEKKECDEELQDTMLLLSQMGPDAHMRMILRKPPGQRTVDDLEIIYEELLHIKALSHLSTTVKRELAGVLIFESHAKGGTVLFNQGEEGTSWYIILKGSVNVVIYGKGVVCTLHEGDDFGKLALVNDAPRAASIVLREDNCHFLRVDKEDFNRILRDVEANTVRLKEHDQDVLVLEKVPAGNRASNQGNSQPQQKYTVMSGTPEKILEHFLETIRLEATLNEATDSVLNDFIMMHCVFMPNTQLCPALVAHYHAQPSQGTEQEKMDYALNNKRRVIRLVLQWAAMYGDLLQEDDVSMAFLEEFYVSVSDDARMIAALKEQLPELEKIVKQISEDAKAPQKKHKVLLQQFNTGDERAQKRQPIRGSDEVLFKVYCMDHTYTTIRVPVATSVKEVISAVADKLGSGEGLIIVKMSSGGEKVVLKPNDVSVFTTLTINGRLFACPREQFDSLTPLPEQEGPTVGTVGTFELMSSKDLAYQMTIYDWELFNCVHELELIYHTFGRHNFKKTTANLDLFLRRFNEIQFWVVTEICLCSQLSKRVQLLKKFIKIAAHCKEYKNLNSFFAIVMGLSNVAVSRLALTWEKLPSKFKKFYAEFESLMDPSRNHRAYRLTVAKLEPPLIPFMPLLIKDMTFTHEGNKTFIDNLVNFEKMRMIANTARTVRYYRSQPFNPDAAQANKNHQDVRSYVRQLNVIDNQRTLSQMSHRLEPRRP
Sequence of Rap guanine nucleotide exchange factor 3 (Homo sapiens) (O95398 whole entry, looked up): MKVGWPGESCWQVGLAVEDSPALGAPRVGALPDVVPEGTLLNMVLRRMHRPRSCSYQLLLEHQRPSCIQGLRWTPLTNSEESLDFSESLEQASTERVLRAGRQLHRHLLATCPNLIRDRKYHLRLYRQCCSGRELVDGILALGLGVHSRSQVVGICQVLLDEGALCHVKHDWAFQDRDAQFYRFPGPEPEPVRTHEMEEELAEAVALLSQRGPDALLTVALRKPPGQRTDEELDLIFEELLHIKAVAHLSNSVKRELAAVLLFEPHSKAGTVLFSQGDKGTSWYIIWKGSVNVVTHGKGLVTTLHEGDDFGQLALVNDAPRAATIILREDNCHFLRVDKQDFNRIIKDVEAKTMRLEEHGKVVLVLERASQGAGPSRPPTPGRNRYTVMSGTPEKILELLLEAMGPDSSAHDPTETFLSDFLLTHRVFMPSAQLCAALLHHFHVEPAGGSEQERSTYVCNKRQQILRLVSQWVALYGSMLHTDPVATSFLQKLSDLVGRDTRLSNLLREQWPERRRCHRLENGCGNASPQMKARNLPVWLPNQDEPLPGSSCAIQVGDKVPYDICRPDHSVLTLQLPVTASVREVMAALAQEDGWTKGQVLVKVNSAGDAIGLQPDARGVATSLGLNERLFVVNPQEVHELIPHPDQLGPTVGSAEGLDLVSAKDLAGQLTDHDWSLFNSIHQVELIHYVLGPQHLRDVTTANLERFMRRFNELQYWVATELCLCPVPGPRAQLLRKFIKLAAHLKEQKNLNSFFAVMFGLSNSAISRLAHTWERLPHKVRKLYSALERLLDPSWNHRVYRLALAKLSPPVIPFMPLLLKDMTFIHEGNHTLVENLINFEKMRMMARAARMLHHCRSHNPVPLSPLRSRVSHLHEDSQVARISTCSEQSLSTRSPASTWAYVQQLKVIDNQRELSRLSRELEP
Sequence of Vitamin D3 receptor (Homo sapiens) (P11473 whole entry, looked up): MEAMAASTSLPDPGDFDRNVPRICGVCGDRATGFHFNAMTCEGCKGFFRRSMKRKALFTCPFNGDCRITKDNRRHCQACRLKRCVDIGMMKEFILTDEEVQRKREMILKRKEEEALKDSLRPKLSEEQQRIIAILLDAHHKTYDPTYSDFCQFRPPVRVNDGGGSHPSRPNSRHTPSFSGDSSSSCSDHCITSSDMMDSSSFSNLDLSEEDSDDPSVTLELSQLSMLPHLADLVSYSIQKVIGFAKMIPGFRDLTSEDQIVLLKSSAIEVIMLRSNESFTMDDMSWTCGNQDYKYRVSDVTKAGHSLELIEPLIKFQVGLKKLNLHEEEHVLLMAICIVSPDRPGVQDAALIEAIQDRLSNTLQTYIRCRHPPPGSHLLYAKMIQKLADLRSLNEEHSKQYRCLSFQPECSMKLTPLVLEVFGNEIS
Sequence of Glucocorticoid receptor (Homo sapiens) (P04150 whole entry, looked up): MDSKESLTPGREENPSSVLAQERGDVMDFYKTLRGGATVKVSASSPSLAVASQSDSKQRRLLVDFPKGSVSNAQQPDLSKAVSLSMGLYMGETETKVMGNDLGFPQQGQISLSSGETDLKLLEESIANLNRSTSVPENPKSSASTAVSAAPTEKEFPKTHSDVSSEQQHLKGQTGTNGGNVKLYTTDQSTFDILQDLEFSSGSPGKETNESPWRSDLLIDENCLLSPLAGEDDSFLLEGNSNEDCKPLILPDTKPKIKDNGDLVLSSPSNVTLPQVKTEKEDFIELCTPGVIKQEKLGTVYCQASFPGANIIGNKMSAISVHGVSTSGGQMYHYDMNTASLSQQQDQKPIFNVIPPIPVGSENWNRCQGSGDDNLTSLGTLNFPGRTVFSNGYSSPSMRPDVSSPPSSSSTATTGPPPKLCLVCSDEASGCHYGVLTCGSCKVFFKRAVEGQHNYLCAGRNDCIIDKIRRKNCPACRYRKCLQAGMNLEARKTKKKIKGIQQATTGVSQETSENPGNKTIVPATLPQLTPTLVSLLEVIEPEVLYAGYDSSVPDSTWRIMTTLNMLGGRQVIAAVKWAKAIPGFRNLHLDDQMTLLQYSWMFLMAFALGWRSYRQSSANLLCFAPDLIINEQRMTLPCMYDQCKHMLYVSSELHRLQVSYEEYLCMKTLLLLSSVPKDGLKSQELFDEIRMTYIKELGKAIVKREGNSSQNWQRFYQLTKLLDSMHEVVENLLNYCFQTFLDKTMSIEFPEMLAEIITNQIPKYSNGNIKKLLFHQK
Sequence of Lethal(3)malignant brain tumor-like protein 1 (Homo sapiens) (Q9Y468 whole entry, looked up): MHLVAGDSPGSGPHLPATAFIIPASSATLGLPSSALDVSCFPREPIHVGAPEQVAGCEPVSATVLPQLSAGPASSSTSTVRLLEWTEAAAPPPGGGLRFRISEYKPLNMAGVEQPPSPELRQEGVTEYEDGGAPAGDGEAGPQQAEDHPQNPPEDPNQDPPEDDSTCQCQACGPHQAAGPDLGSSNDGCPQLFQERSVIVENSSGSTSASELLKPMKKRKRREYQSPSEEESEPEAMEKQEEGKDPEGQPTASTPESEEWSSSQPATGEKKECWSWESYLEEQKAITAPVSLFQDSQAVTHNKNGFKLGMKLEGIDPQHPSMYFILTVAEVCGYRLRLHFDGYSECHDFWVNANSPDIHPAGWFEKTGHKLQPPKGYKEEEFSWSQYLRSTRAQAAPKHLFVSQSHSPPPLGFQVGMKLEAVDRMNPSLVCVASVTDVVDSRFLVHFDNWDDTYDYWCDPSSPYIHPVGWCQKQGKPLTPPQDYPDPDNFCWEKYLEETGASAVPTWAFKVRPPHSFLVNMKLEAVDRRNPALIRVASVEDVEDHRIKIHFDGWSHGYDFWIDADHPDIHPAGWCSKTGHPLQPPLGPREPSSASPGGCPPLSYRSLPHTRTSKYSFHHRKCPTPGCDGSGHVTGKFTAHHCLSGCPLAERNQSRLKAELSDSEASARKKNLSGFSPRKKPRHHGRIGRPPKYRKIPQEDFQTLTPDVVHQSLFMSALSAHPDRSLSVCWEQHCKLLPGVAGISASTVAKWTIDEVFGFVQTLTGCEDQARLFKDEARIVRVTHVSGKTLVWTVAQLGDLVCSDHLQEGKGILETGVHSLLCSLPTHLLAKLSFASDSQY

Turning to `COc1ccc(C(C)(NC(C)=O)c2nc(-c3cc(F)cc(F)c3)cs2)cc1` (configuration not stated), the Potency entry in experiment [1] and in experiment [3] was “inactive” each time. Moreover, the activation in experiment [2] was 0% [at 17.1 µM, percent relative to cAMP agonist control]; in experiment [5] it was 15% [at 30.8 µM]. Moreover, in experiment [4], the activity change, negative = inhibition is -9.04% [at 30.8 µM].

For `Cc1ccc(/C=C/C(=O)Nc2ccc([N+](=O)[O-])c(NC(=O)/C=C/c3ccc(C)o3)c2)o1`, in experiment [6], the Potency is 3.77 µM (active). In experiment [7], the call was inactive. Moreover, the Potency entry in experiment [1] and in experiment [3] was “inactive” throughout. In addition, the activation was 6% [at 17.1 µM, percent relative to cAMP agonist control] in experiment [2] and 27.5% [at 30.8 µM] in [5]. In addition, in experiment [4], the activity change, negative = inhibition is 4.14% [at 30.8 µM].

Take `CC1(C)Cc2c(C#N)c(N3CCN(C(=O)c4ccco4)CC3)nc(-c3ccco3)c2CS1`: the Potency in [8] was above 20.6 µM. Besides, the Potency entry in experiment [1], in [2], in [3], in [4] and in [5] was “inactive” in each case.

As for `Cc1cccc(CN2C(=O)c3ccccc3Sc3ccc(C(=O)N4CCCC4)cc32)c1`, the Potency result in experiment [1], in experiment [2], in [3], in experiment [4] and in experiment [5] was “inactive” in each case.

Regarding `O=C(c1ccc(O)c(Br)c1)c1cc(Br)ccc1O`, the Potency entry in experiment [1] and in [3] was “inactive” in each case. The activation in [2] was 3.68% [at 17.1 µM, percent relative to cAMP agonist control]; in [5], 26.8% [at 30.8 µM]. Besides, the activity change, negative = inhibition in experiment [4] was -2.96% [at 30.8 µM].

`C=CCn1cc(C(=O)N2CCc3ccccc3C2)c(=O)c2cc(S(=O)(=O)N(CC)CC)ccc21`: the Potency entry in experiment [1], in [2], in [3], in [4] and in experiment [5] was “inactive” throughout.

For `Cc1cc2nc(-c3ccc(SCc4ccccn4)nc3)[nH]c2cc1C`, the Potency result in experiment [1] and in experiment [3] was “inactive” in each case. The activation in experiment [2] is 4.1% [at 17.1 µM, percent relative to cAMP agonist control]; in experiment [5] it was 19.2% [at 30.8 µM]. For the same compound, in [4], the activity change, negative = inhibition is 1.95% [at 30.8 µM].

As for `O=C(Nc1ccccc1Cl)/C(Cl)=C(\Cl)S(=O)c1ccccc1` (configuration not stated), the Potency was 3.36 µM (active) in experiment [9], 3.16 µM (active) in experiment [10], 3.66 µM (active) in experiment [11] and 20.6 µM (active) in experiment [12]. The Potency result in [1], in experiment [2], in experiment [3], in experiment [4] and in experiment [5] was “inactive” each time.

As to `CN(CC(=O)Nc1ccc(Cl)c(C(F)(F)F)c1)C(=O)Cc1c[nH]c2ccccc12`, the Potency entry in experiment [1] and in [3] was “inactive” each time. Moreover, the activation in experiment [2] was 5.51% [at 17.1 µM, percent relative to cAMP agonist control]; in experiment [5], 36.2% [at 30.8 µM]. Further, in [4], the activity change, negative = inhibition is -15.4% [at 30.8 µM].
